Each sequence was assayed against BARX2 (assay: pooled miR-30 sensor sort-seq; sequence = guide strand). Details: shRNA.
Also: reference of the scale not given here.

In order of rising sensor-assay potency score (higher = more potent):
1. TCAGCTTCAATCTCTTCTGATG  -1.18
2. TAATCGCAGGTCTCCTTGGAGA  -1.07
3. TCCGTCTCTGACTCGCTGCTGG  -0.99
4. TGCTTCACAGAGCTCCTCCTGC  -0.821
5. TTAAGAACCATTTTCTTCCATT  -0.688
6. TTCTCTTCAGCTTCAATCTCTT  -0.0921
7. TCAATCTCTTCTGATGTGGGGA  0.111
8. TTTAAGAACCATTTTCTTCCAT  0.594

What follows are sequences tested against BAX in the same assay as above. Details: shRNA.

In order of falling sensor-assay potency score (higher = more potent):
1. TTGAGCACCAGTTTGCTGGCAA  0.213
2. TTCATGATCTGCTCAGAGCTGG  0.0889
3. TGCGCTTGAGACACTCGCTCAG  0.0222
4. TTACTGTCCAGTTCGTCCCCGA  -0.0654
5. TAGAAAAGGGCGACAACCCGGC  -0.132
6. TGATGGTTCTGATCAGTTCCGG  -0.352
7. ATCAGTTCCGGCACCTTGGTGC  -0.369
8. AAACATGTCAGCTGCCACTCGG  -0.504
9. TTGAGACACTCGCTCAGCTTCT  -0.529
10. TCGGAAAAAGACCTCTCGGGGG  -0.669
11. TTGCCGTCAGAAAACATGTCAG  -0.725
12. TCGATCCTGGATGAAACCCTGA  -0.785
13. TACTGTCCAGTTCGTCCCCGAT  -0.951
14. ATGATCTGCTCAGAGCTGGTGG  -1.15
15. AACATGTCAGCTGCCACTCGGA  -1.25
16. AATCATCCTCTGCAGCTCCATG  -1.42
17. TTGGATCCAGCCCAACAGCCGC  -1.52
18. ATGCGCTTGAGACACTCGCTCA  -1.61
19. TCATGATCTGCTCAGAGCTGGT  -1.61
20. TAGGAGAGGAGGCCGTCCCAAC  -1.61
21. TTCTTGGTGGACGCATCCTGAG  -1.72
22. TCTTGGTGGACGCATCCTGAGG  -1.92

Each sequence was assayed against BBC3 in the same assay as above. Details: shRNA.

In order of falling sensor-assay potency score (higher = more potent):
1. TCGTACTGTGCGTTGAGGTCGT  0.393
2. TATACAGTATCTTACAGGCTGG  -0.558
3. TGTGCGTTGAGGTCGTCCGCCA  -0.785
4. TTGTCTCCGCCGCTCGTACTGT  -1
5. TTGTACAGGACCCTCCAGGGTG  -1.05
6. TGCTCCTCTTGTCTCCGCCGCT  -1.11
7. TACAGGACCCTCCAGGGTGAGG  -1.57
8. TTGAGGTCGTCCGCCATCCGCC  -1.67
9. TGCGTTGAGGTCGTCCGCCATC  -1.7
10. TGCTCCGCCAGCGAGAGCGAGG  -2.06

— the OligoGym collection
